# In PMC7010328:
# Experiments:
# [1] = target: Nucleosome assembly protein 1-like 1 (UniProt P55209); assay: cross-link between two proteins; cross-linking mass spectrometry
# [2] = target: Small ribosomal subunit protein uS11 (UniProt P62263); assay: as above
# Sequence of UniProt P55209 (P55209 whole entry): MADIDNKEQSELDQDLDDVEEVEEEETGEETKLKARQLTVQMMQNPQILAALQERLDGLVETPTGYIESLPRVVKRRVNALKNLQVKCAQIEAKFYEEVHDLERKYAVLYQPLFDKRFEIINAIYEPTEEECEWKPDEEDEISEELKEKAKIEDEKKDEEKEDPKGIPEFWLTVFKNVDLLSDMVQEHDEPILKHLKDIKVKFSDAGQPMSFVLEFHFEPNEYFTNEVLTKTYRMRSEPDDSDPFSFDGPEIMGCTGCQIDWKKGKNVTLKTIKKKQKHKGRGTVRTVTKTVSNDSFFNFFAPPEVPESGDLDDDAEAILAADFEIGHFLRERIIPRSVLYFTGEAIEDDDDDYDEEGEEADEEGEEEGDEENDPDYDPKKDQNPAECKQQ
substance,measurement,setting,value
"60 kDa heat shock protein, mitochondrial, P10809",listed as a hit,[1],yes
same,listed as a hit,[2],yes
